# Assay results from PubChem BioAssay (NCATS).
# Experiment: qHTS profiling of the MIPE4 collection as inhibitors of Plasmodium falciparum (DD2) proliferation (AID 743345)
# Details: P. falciparum Dd2 in erythrocytes, SYBR Green DNA, 72 h; at 28.5 µM (top of the series) unless noted
# From the text: Plasmodium falciparum is a virulent malarial parasite that kills 1-2 million people worldwide each year. Transmitted by mosquitoes, the sporozoite form of the parasite enters the blood stream to infect hepatocytes, where they become merozoites that infect red blood cells (erythrocytes). Within erythrocytes, merozoites begin a […] cycle of growth and division, after which the parasite is released to infect new red blood cells. Gametocytes, which form within erythrocytes as well, circulate in the bloodstream and are ingested by the mosquito, thereby completing the life cycle. To profile malarial isolates for differential chemical responses and to identify inhibitors of malarial growth, an assay that measures P. falciparum growth and replication within erythrocytes was employed. This assay uses a DNA binding fluorescent dye (SYBR Green) to detect parasite DNA following cell lysis. Because mature erythrocytes lack DNA, only Plasmodium-derived DNA is detected.
# The SYBR Green viability assay was adapted from a method described previously (Plouffe et al., 2008). For screening 3 ul culture medium was dispensed into 1536 well black clear bottom plates (Aurora Biotechnologies) using a Multidrop Combi (Thermo Fisher Scientific Inc.), 23 nL compounds in DMSO were added by a pin tool (Kalypsys), and 5 ul of erythrocytes infected with P. falciparum (0.3% parasitemia, 2.5% hematocrit final concentration) were added. The plates were incubated at 37 C in a humidified incubator in 5% CO2 for 72 h, and 2 ul lysis buffer (20 mM Tris HCl, 10 mM EDTA, 0.16% saponin, 1.6% triton X, 10X SYBR Green I supplied as 10,000X […] by Invitrogen) was added to each well. The plates were mixed for 25 sec with gentle shaking and incubated overnight at room temperature in the dark. The following morning, fluorescence intensity at 485(14) nm excitation and 535(25) nm emission wavelengths was measured on an EnVision (Perkin Elmer) plate reader. Plate reads were normalized relative to the control inhibitor (0.29 uM artemisinin) and vehicle (DMSO) wells present on each plate and then corrected by an algorithm using vehicle-only control plates at the beginning and end of the compound plate stack.
row,SMILES,"parasite growth remaining, % of DMSO control (lower = more inhibition)"
1,O=C(Nc1nc2cccc(-c3ccc(CN4CCS(=O)(=O)CC4)cc3)n2n1)C1CC1,97.6%
2,CNC(=O)c1nn(C)c2c1C(C)(C)Cc1cnc(Nc3ccc(N4CCN(C)CC4)cc3)nc1-2,11.1%
3,COc1cc2c(Nc3ccc(NC(=O)c4ccccc4)cc3)ncnc2cc1OCCCN1CCOCC1,21.6%
4,CN(c1ncccc1CNc1nc(Nc2ccc3c(c2)CC(=O)N3)ncc1C(F)(F)F)S(C)(=O)=O,14.1%
5,O=C(O)c1ccc2c(c1)nc(Nc1cccc(Cl)c1)c1ccncc12,9%
6,CC(NCc1ccc2c(c1)nc(NC(=O)c1ccc(-c3cn[nH]c3)s1)n2CC(C)(C)O)C(C)(C)C (stereo not given),7.07%
7,CCOc1ccccc1OCCNC(C)Cc1ccc(OC)c(S(N)(=O)=O)c1 (stereo not given),84.6%
8,COc1cc2nccc(Oc3ccc(NC(=O)C4(C(=O)Nc5ccc(F)cc5)CC4)cc3)c2cc1OC,10.7%
9,O=C1CCC[C@@H]2[C@H]3CCC[N+]4([O-])CCC[C@@H](CN12)[C@@H]34 (stereo not given in full),33.8%
10,CC=CC1=C(C(=O)O)N2C(=O)[C@H](NC(=O)[C@H](N)c3ccc(O)cc3)[C@@H]2SC1,99.9%
11,O=c1c2ccccc2nc2n1CCc1c-2[nH]c2ccccc12,88.1%
12,CCS(=O)(=O)c1cccc(-c2cc(C(=O)NC3CCN(C)CC3)c(C)c3[nH]c4ncc(C)cc4c23)c1,9.76%
13,O=C(CCCCCCNC(=O)c1cnc(N(c2ccccc2)c2ccccc2)nc1)NO,7.75%
14,Cc1ccc(CN2CCNCC2)cc1NC(=O)CNc1ccc(F)c(F)c1,103%
15,CC(C)(C)c1cnc(CSc2cnc(NC(=O)C3CCNCC3)s2)o1,13%
16,C[C@@H](Oc1cc(-n2cnc3ccc(CN4CCN(C)CC4)cc32)sc1C(N)=O)c1ccccc1C(F)(F)F,7.2%
17,Nc1ccc(C(=O)c2cc3c(ccc4ccccc43)[nH]2)cc1,83.6%
18,Nc1ncnc2c1c(-c1cnc3[nH]ccc3c1)nn2C1CCCC1,8.6%
19,CCN1CCN(CC(=O)Nc2ccc(-c3cccc4c(=O)cc(N5CCOCC5)oc34)c3sc4ccccc4c23)CC1,6.58%
20,Cc1cn2c(-c3cn[nH]c3)cnc2c(Nc2ccc(C(=O)N3CCNCC3)cc2F)n1,11.4%

row,SMILES,"parasite growth remaining, % of DMSO control (lower = more inhibition)"
1,CCN1CCN(Cc2ccc(-c3cc4c(N[C@H](C)c5ccccc5)ncnc4[nH]3)cc2)CC1,8.31%
2,CC(C)c1ccc(Cn2ccc3c4c(N)nc(NC5CC5)nc4ccc32)cc1,6.19%
3,Cc1cn2cc(C(=O)N(C)CCO)cc(N[C@@H]3CCOc4cccc(C)c43)c2n1,86.7%
4,Cc1ccc(C(N)=O)cc1Nc1nccc(-c2cn(C(C)C)c3cnccc23)n1,6.53%
5,Cc1cn(-c2cc(NC(=O)c3ccc(C)c(Nc4nccc(-c5cccnc5)n4)c3)cc(C(F)(F)F)c2)cn1,8.07%
6,Cc1cc(Nc2cc(N3CCN(C)CC3)nc(C=Cc3ccccc3)n2)n[nH]1,6.9% [at 57.5 µM]
7,COC(=O)Nc1nc2ccc(C(=O)c3ccc(F)cc3)cc2[nH]1,96.2%
8,CC(C)(O)c1cc2nc(-c3cnc(N)nc3)nc(N3CCOCC3)c2s1,10.4%
9,Cn1c2cc(S(C)=O)sc2c2cnn(Cc3cccc(N)c3)c(=O)c21 (stereo not given),102%
10,Cc1cccc(C=NNc2cc(N3CCOCC3)nc(OCCc3ccccn3)n2)c1,15.2%
11,COc1ccc(CC2SC(=O)NC2=O)cc1C(=O)NCc1ccc(C(F)(F)F)cc1 (stereo not given),91.4%
12,CN1CCN(Cc2ccc(NC(=O)Nc3ccc(Oc4cc(NC(=O)C5CC5)ncn4)cc3)cc2C(F)(F)F)CC1,6.55%
13,CN1CCN(c2ccc3nc(-c4c(N)c5c(F)cccc5[nH]c4=O)[nH]c3c2)CC1,6.04%
14,Cc1cc(CN2CCN(c3c(Br)cnc4nc(-c5ccc(N6CCN(C)CC6)cc5)[nH]c34)CC2)no1,6.44%
15,CC(=O)OCCN1C(=O)c2c(C)nc3ccc(S(=O)(=O)N4CCOCC4)cc3c2C1=O,102%
16,Cc1cc(Nc2cc(N3CCN(C)CC3)nc(Sc3ccc(NC(=O)C4CC4)cc3)n2)n[nH]1,16%
17,C=CC(=O)Nc1cccc(Oc2nc(Nc3ccc(N4CCN(C)CC4)cc3)ncc2Cl)c1,16.8%
18,Nc1ccc(S(=O)(=O)Nc2ncccn2)cc1,105%
19,Nc1cc(C(F)(F)F)c(-c2cc(N3CCOCC3)nc(N3CCOCC3)n2)cn1,94%
20,O=C(Nc1cc(C(F)(F)F)cc(C(F)(F)F)c1)c1cc(Cl)ccc1O,6.62%
